Rows were chosen to be rich in hits. Some 2.3% of all compounds tested hit in one or more screens of this group.
YB-1 expression: YB-1 expression inhibition; actives 0.37% (n = 30,000); delta delta Cp (YB-1 minus CDIP) (concentration not given with the values); U2OS, qRT-PCR YB-1 vs CDIP delta delta Cp, 16 h; hits give high values; zero = DMSO, each unit about twofold; AID 434959;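 active = delta delta Cp rounded down to an integer at or above 3, about 3 SD of DMSO wells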;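 note: higher means less YB-1 transcript or more CDIP transcript relative to DMSO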
U2OS ROS induce: inducers of reactive oxygen species in cancer cells; AID 624156; ROS induction (% of piperlongumine), % at 10 µM; U2OS ROS induction, H2DCF-DA fluorescence; actives 2% (n = 46,000); in the data active = ROS induction above about 79%, passing the limit was not always enough; inconclusive = no clear call, values can overlap the other calls;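 note: 0% = DMSO vehicle median and 100% = reference compound median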
The depositor's hits bear a star; ? = inconclusive; nt = no result given.

SMILES	YB-1 expression	U2OS ROS induce
CC(=O)c1ccc(NC(=O)CSc2nnc(N)s2)cc1	nt	-22
COc1cccc(Nc2nnc(-c3cc4cccc(OC)c4oc3=O)s2)c1	nt	-10
C[C@H]1CN([C@@H](C)CO)C(=O)Cc2cc(NC(=O)NC3CCCCC3)ccc2O[C@@H]1CN(C)Cc1ccncc1	-0.19	1
S=C(Nc1ccccc1)N1CCC(c2ccccc2)=N1	nt	-4
O=C(NCc1ccccn1)c1ccc2nc(N3CCCCC3)sc2c1	nt	10
C[C@@H]1CN([C@H](C)CO)C(=O)c2cccc(NS(=O)(=O)c3ccc(F)cc3)c2O[C@H]1CN(C)C(=O)Nc1ccc(C(F)(F)F)cc1	-0.0016	92*
CC(C)NC(=O)N(C)C[C@@H]1Oc2ccc(NC(=O)Cn3cnnn3)cc2CC(=O)N([C@@H](C)CO)C[C@@H]1C	0.23	-2
CCc1nc(-c2ccc(OC)cc2)cc2cc(OC)c(OC)cc12	-0.48	109*
COC(=O)COc1ccc2c(=O)c(Oc3ccc(OC)cc3)coc2c1	nt	22
COc1ccc(NC(=O)CSC2=NC(c3ccccc3)CC(=O)N2)cc1Br (configuration not stated)	nt	17
C[C@H]1CN([C@@H](C)CO)C(=O)Cc2cc(NC(=O)NC3CCCCC3)ccc2O[C@@H]1CN(C)S(=O)(=O)c1cn(C)cn1	-0.35	109*
CC(C)(C)C(=O)CSc1ncnc2sc3c(c12)CCCC3	nt	30
COc1ccc(NC(=O)Nc2cccc3c2O[C@H](CN(C)Cc2ccccc2)[C@@H](C)CN([C@@H](C)CO)C3=O)cc1	3.6*	1
C=C(C)C(=O)O[C@H]1[C@H]2C(=C)C(=O)O[C@@H]2C[C@@H](C)[C@@H]2O[C@@H]2C(=O)[C@](C)(O)[C@@H]1OC(C)=O	0.12	82*
O=c1c2ccccc2nc(SCc2cccc3nsnc23)n1-c1ccccc1	nt	5
C[C@@H]1CN([C@@H](C)CO)C(=O)c2cc(NC(=O)Nc3ccccc3)ccc2O[C@H]1CN(C)Cc1ccc2c(c1)OCO2	-0.39	4
Cc1noc(C)c1NC(=O)Nc1cccc2c1O[C@H](CN(C)Cc1ccc(Oc3ccccc3)cc1)[C@@H](C)CN([C@@H](C)CO)C2=O	0.19	88*
CO[C@H]1C[C@@H]2CC[C@@H](C)[C@@](O)(O2)C(=O)C(=O)N2CCCC[C@H]2C(=O)O[C@H]([C@H](C)C[C@@H]2CC[C@@H](O)[C@H](OC)C2)CC(=O)[C@H](C)/C=C(\C)[C@@H](O)[C@@H](OC)C(=O)[C@H](C)C[C@H](C)/C=C/C=C/C=C\1C	1	98*
C[C@@H]1CCCCO[C@H](CN(C)C(=O)Nc2cccc3ccccc23)[C@@H](C)CN([C@H](C)CO)C(=O)c2cc(NS(=O)(=O)c3ccccc3)ccc2O1	-0.23	56
COC(=O)c1cccc(NC(=O)COc2ccc(I)cc2)c1	nt	26
CC(=O)c1cccc(N(CC(=O)N2CCN(c3ccccc3F)CC2)S(C)(=O)=O)c1	nt	-11
COc1cc(C(=O)OC[C@@]2(O)CO[C@H](OC3C(CO)OC(OC(C)/C=C/C4(O)C(C)CC(O)CC4(C)C)C(O)C3O)[C@@H]2O)cc(OC)c1O (some centres not stated)	3.5*	-6
C[C@@H]1CN([C@@H](C)CO)C(=O)c2cc(NC(=O)Nc3cccc4ccccc34)ccc2O[C@@H]1CN(C)S(=O)(=O)c1cccs1	-0.074	5
C[C@@H]1CN([C@@H](C)CO)C(=O)Cc2cc(NC(=O)Cc3cn(C)c4ccccc34)ccc2O[C@@H]1CN(C)CC1CCCCC1	-0.04	12
C[C@@H]1CN([C@@H](C)CO)C(=O)c2cc(NC(=O)Cc3ccccc3)ccc2O[C@H]1CN(C)Cc1ccccc1	-0.12	-5
SMILES	YB-1 expression	U2OS ROS induce
COCCCNCCn1cnc2c(N)ncnc21	nt	0
C[C@H]1CN([C@@H](C)CO)C(=O)c2cccc(NC(=O)Nc3ccc(C(F)(F)F)cc3)c2O[C@H]1CN(C)Cc1ccc(Oc2ccccc2)cc1	0.26	15
CC(=O)Nc1ccc(Nc2ncnc3c2c(-c2ccccc2)cn3-c2cccc(C)c2)cc1	nt	97*
C[C@H]1CN([C@@H](C)CO)C(=O)c2cccc(NC(=O)Nc3ccc4c(c3)OCO4)c2O[C@H]1CN(C)Cc1ccc(-c2ccccc2)cc1	0.58	102*
O=C(O)CCC(=O)Nc1ccc2c(c1)C(=O)NC2=O	nt	-6
Cc1ccc(S(=O)(=O)N(C)C[C@@H]2Oc3ccc(NC(=O)Nc4cccc5ccccc45)cc3CC(=O)N([C@H](C)CO)C[C@@H]2C)cc1	0.044	18
Cc1cc(C(=O)Nc2cccc3c2O[C@@H](CN(C)Cc2ccc(Oc4ccccc4)cc2)[C@H](C)CN([C@@H](C)CO)C3=O)n(C)n1	-0.052	117*
Cc1ccc(S(=O)(=O)Nc2ccc3c(c2)CC(=O)N([C@H](C)CO)C[C@@H](C)[C@@H](CN(C)S(=O)(=O)c2ccc(Cl)cc2)O3)cc1	0.16	94*
C[C@H](CO)N1C[C@H](C)[C@H](CN(C)C)Oc2ccc(NC(=O)CCN3CCOCC3)cc2CC1=O	-0.54	?
O=C(Nc1ccc([N+](=O)[O-])cc1O)Nc1ccccc1Br	3*	-5
COc1cc(CO)ccc1OCC(=O)Nc1ccccc1F	nt	-2
O=C1O[C@@H](c2ccccc2)[C@@H](c2ccccc2)N2[C@@H](c3ccccc3OCCO)[C@]3(C(=O)Nc4ccccc43)[C@@H](C(=O)N3CCN(c4ncccn4)CC3)[C@H]12	0.33	122*
CC(C)=CCC[C@](C)(O[C@@H]1O[C@H](CO[C@@H]2OC[C@H](O)[C@H](O)[C@H]2O)[C@@H](O)[C@H](O)[C@H]1O)[C@H]1CC[C@]2(C)C1[C@H](O)CC1[C@@]3(C)CC[C@H](O[C@@H]4O[C@H](CO)[C@@H](O)[C@H](O)[C@H]4O[C@@H]4O[C@H](CO)[C@@H](O)[C@H](O)[C@H]4O)C(C)(C)C3CC[C@]12C (some centres not stated)	1	0
C[C@H](CO)N1C[C@H](C)[C@@H](CN(C)C(=O)Nc2ccc(C(F)(F)F)cc2)Oc2ccc(NC(=O)NC3CCCCC3)cc2C1=O	0.065	36
C[C@@H]1CN([C@H](C)CO)C(=O)c2cc(NC(=O)CCCN(C)C)ccc2O[C@H]1CN(C)CC1CCCCC1	-0.13	-12
CC1(C)CCC(C)(C)c2cc(C(=O)Nc3ccc(C(=O)O)cc3)ccc21	0.14	1
COc1ccc(NC(=O)N(C)C[C@H]2Oc3ccc(NC(=O)NC4CCCCC4)cc3CC(=O)N([C@H](C)CO)C[C@H]2C)cc1	0.012	83*
